In the supplement of paper PMC7765376:
Over roughly 1,500 compounds, “Excess HSA synergy score (sum over dose matrix of excess over highest single agent)” has its median near 43; the lowest 2% begin near -900. The full list was thinned out, with the lowest values kept by preference.

Test system: PEO-1
Assay: Excess HSA synergy score (sum over dose matrix of excess over highest single agent) (score (summed % response)); higher = less synergy / more antagonism (negative = synergy)
Details: 72 h, read-out: viability/apoptosis luminescence (CellTiter-Glo or Caspase3-Glo / not stated per table)
[1] = matrix design: 6x6, 5-fold dilutions (primary screen)

SMILES: CC(C)c1cc(C(=O)N2Cc3ccc(CN4CCN(C)CC4)cc3C2)c(O)cc1O [Onalespib] + CC[C@H](NC(=O)[C@H](C)NC)C(=O)N1C[C@@H](O)C[C@H]1Cc1c(-c2[nH]c3cc(F)ccc3c2C[C@@H]2C[C@H](O)CN2C(=O)[C@H](CC)NC(=O)[C@H](C)NC)[nH]c2cc(F)ccc12 [Birinapant]
- Excess HSA synergy score [1]: 13.4

SMILES: C[C@@H](O)[C@H](NC(=O)[C@@H]1CSSC[C@H](NC(=O)[C@H](N)Cc2ccccc2)C(=O)N[C@@H](Cc2ccc(O)cc2)C(=O)N[C@H](Cc2c[nH]c3ccccc23)C(=O)N[C@@H](CCCCN)C(=O)N1)C(N)=O + CC[C@H](NC(=O)[C@H](C)NC)C(=O)N1C[C@@H](O)C[C@H]1Cc1c(-c2[nH]c3cc(F)ccc3c2C[C@@H]2C[C@H](O)CN2C(=O)[C@H](CC)NC(=O)[C@H](C)NC)[nH]c2cc(F)ccc12 [Birinapant]
- Excess HSA synergy score [1]: 120

SMILES: Cc1ccc(C(=O)Nc2cccc(C(F)(F)F)c2)cc1Nc1nc(-c2cccnc2)nc2c1cnn2C + CC[C@H](NC(=O)[C@H](C)NC)C(=O)N1C[C@@H](O)C[C@H]1Cc1c(-c2[nH]c3cc(F)ccc3c2C[C@@H]2C[C@H](O)CN2C(=O)[C@H](CC)NC(=O)[C@H](C)NC)[nH]c2cc(F)ccc12 [Birinapant]
- Excess HSA synergy score [1]: -71.3

SMILES: CN1CCN(c2cccc(Nc3nc4c(-c5ccc(S(C)(=O)=O)cc5)cccn4n3)c2)CC1 + CC[C@H](NC(=O)[C@H](C)NC)C(=O)N1C[C@@H](O)C[C@H]1Cc1c(-c2[nH]c3cc(F)ccc3c2C[C@@H]2C[C@H](O)CN2C(=O)[C@H](CC)NC(=O)[C@H](C)NC)[nH]c2cc(F)ccc12 [Birinapant]
- Excess HSA synergy score [1]: -105

SMILES: Cc1ccc(F)c(NC(=O)Nc2ccc(-c3cccc4[nH]nc(N)c34)cc2)c1 [Linifanib] + CC[C@H](NC(=O)[C@H](C)NC)C(=O)N1C[C@@H](O)C[C@H]1Cc1c(-c2[nH]c3cc(F)ccc3c2C[C@@H]2C[C@H](O)CN2C(=O)[C@H](CC)NC(=O)[C@H](C)NC)[nH]c2cc(F)ccc12 [Birinapant]
- Excess HSA synergy score [1]: -40

SMILES: COc1cc2ncn(-c3cc(OCc4ccccc4S(C)(=O)=O)c(C#N)s3)c2cc1OC [IKK-3 Inhibitor IX] + CC[C@H](NC(=O)[C@H](C)NC)C(=O)N1C[C@@H](O)C[C@H]1Cc1c(-c2[nH]c3cc(F)ccc3c2C[C@@H]2C[C@H](O)CN2C(=O)[C@H](CC)NC(=O)[C@H](C)NC)[nH]c2cc(F)ccc12 [Birinapant]
- Excess HSA synergy score [1]: 113

SMILES: Cn1cc(-c2ccc3nnc(C(F)(F)c4ccc5ncccc5c4)n3n2)cn1 + CC[C@H](NC(=O)[C@H](C)NC)C(=O)N1C[C@@H](O)C[C@H]1Cc1c(-c2[nH]c3cc(F)ccc3c2C[C@@H]2C[C@H](O)CN2C(=O)[C@H](CC)NC(=O)[C@H](C)NC)[nH]c2cc(F)ccc12 [Birinapant]
- Excess HSA synergy score [1]: 40.5

SMILES: CC(C)(C(=O)NCC(F)(F)C(F)(F)F)C(=O)N[C@@H]1C(=O)Nc2ccccc2-c2ccccc21 + CC[C@H](NC(=O)[C@H](C)NC)C(=O)N1C[C@@H](O)C[C@H]1Cc1c(-c2[nH]c3cc(F)ccc3c2C[C@@H]2C[C@H](O)CN2C(=O)[C@H](CC)NC(=O)[C@H](C)NC)[nH]c2cc(F)ccc12 [Birinapant]
- Excess HSA synergy score [1]: -141

SMILES: Cc1ccccc1C(C(=O)NC1CCCCC1)N(C(=O)Cn1ccnc1C)c1cccc(F)c1 (stereo unspecified) + CC[C@H](NC(=O)[C@H](C)NC)C(=O)N1C[C@@H](O)C[C@H]1Cc1c(-c2[nH]c3cc(F)ccc3c2C[C@@H]2C[C@H](O)CN2C(=O)[C@H](CC)NC(=O)[C@H](C)NC)[nH]c2cc(F)ccc12 [Birinapant]
- Excess HSA synergy score [1]: 12.3

SMILES: Cc1c(-c2cccc3c(CCCOc4cccc5ccccc45)c(C(=O)O)n(Cc4cccnc4)c23)c(COc2ccc(N3CCN([S+](=O)([O-])N(C)C)CC3)cc2)nn1C + CC[C@H](NC(=O)[C@H](C)NC)C(=O)N1C[C@@H](O)C[C@H]1Cc1c(-c2[nH]c3cc(F)ccc3c2C[C@@H]2C[C@H](O)CN2C(=O)[C@H](CC)NC(=O)[C@H](C)NC)[nH]c2cc(F)ccc12 [Birinapant]
- Excess HSA synergy score [1]: 51.7

SMILES: C[C@@H](Oc1cc(-n2cnc3ccc(CN4CCN(C)CC4)cc32)sc1C(N)=O)c1ccccc1C(F)(F)F + CC[C@H](NC(=O)[C@H](C)NC)C(=O)N1C[C@@H](O)C[C@H]1Cc1c(-c2[nH]c3cc(F)ccc3c2C[C@@H]2C[C@H](O)CN2C(=O)[C@H](CC)NC(=O)[C@H](C)NC)[nH]c2cc(F)ccc12 [Birinapant]
- Excess HSA synergy score [1]: -274
- Excess HSA synergy score (matrix design: 10x10, 9-step dilutions (confirmatory)): -1360

SMILES: Cc1cnc(Nc2ccc(F)cc2Cl)nc1-c1c[nH]c(C(=O)N[C@H](CO)c2cccc(Cl)c2)c1 + CC[C@H](NC(=O)[C@H](C)NC)C(=O)N1C[C@@H](O)C[C@H]1Cc1c(-c2[nH]c3cc(F)ccc3c2C[C@@H]2C[C@H](O)CN2C(=O)[C@H](CC)NC(=O)[C@H](C)NC)[nH]c2cc(F)ccc12 [Birinapant]
- Excess HSA synergy score [1]: 192

SMILES: N#CC(c1ccnc(NCCc2cccnc2)n1)c1nc2ccccc2s1 (stereo unspecified) [JNK Inhibitor V] + CC[C@H](NC(=O)[C@H](C)NC)C(=O)N1C[C@@H](O)C[C@H]1Cc1c(-c2[nH]c3cc(F)ccc3c2C[C@@H]2C[C@H](O)CN2C(=O)[C@H](CC)NC(=O)[C@H](C)NC)[nH]c2cc(F)ccc12 [Birinapant]
- Excess HSA synergy score [1]: -67.5

SMILES: COc1cc2ncn(-c3cc(OCc4ccccc4C(F)(F)F)c(C(N)=O)s3)c2cc1OC + CC[C@H](NC(=O)[C@H](C)NC)C(=O)N1C[C@@H](O)C[C@H]1Cc1c(-c2[nH]c3cc(F)ccc3c2C[C@@H]2C[C@H](O)CN2C(=O)[C@H](CC)NC(=O)[C@H](C)NC)[nH]c2cc(F)ccc12 [Birinapant]
- Excess HSA synergy score [1]: -51.1

SMILES: COc1ccc(-c2coc3cc(O)cc(O)c3c2=O)cc1 [Biochanin A] + CC[C@H](NC(=O)[C@H](C)NC)C(=O)N1C[C@@H](O)C[C@H]1Cc1c(-c2[nH]c3cc(F)ccc3c2C[C@@H]2C[C@H](O)CN2C(=O)[C@H](CC)NC(=O)[C@H](C)NC)[nH]c2cc(F)ccc12 [Birinapant]
- Excess HSA synergy score [1]: 235
